Common to all, as to test: NCI-60 one-dose screen, 48 h (100 = growth as untreated, 0 = no growth, -100 = all killed)
One test deals with HCT-15 colon. To be noted: 10 µM unless noted.
The subject of the next test is HT29 colon. To be noted: 10 µM unless noted.
A further test has as its system SNB-75 CNS. To be noted: 10 µM unless noted.
A further test deals with SNB-19 CNS. To be noted: 10 µM unless noted.
For a further test, the system named is U251 CNS. To be noted: 10 µM unless noted.
Another test deals with PC-3 prostate. The settings on record: 10 µM unless noted.
For another test, the system named is SK-MEL-5 melanoma. To be noted: 10 µM unless noted.
Another test concerns UACC-62 melanoma. To be noted: 10 µM unless noted.
A further test relates to LOX IMVI melanoma. To be noted: 10 µM.
The next test relates to SK-MEL-28 melanoma. To be noted: 10 µM unless noted.

This is an account of results in PubChem BioAssay (NCI).

This is part of a sample that, as a whole, favours compounds with a hit. Of some 83,000 tested, about 20% had one in any assay.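 In brief: 96-well plates, 48 h treatment, single concentration, percent growth endpoint.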 Unmarked numbers belong to inactive results. Activity calls are given as the source filed them. Rule for the calls: active = growth percent below 10; inactive = the rest.

As to `CC12CCC(O)CC1=CCC1C2CCC2(C)C3=NN=CC3CC12` (stereo not given), the growth in the test on HCT-15 colon was 95.1%; with HT29 colon, 99%; in the test on SNB-75 CNS, 93.7%; with SNB-19 CNS, 103%; with U251 CNS, 101%; with PC-3 prostate, 103%. In addition, the growth in the test on SK-MEL-5 melanoma was 96.4%; in the test with UACC-62 melanoma, 92.5%; in the test on LOX IMVI melanoma, 100%; in the test with SK-MEL-28 melanoma it was 103%.
For `COc1ccc(/C=C2/C(=O)ON=C2C)cc1`, the growth with HCT-15 colon is 112%; with HT29 colon, 99.2%; with SNB-75 CNS, 106%; in the test with SNB-19 CNS, 106%; in the test on U251 CNS, 98.6%; with PC-3 prostate, 97.6%. Besides, the growth in the test on SK-MEL-5 melanoma is 103%; with UACC-62 melanoma, 90.3%; in the test with LOX IMVI melanoma it was 99.4%; with SK-MEL-28 melanoma, 106%.
Consider `CCCCCCCCCCCCCCCC[N+]1(C)CCCC1c1cccnc1` (stereo not given), for which the growth was 77.9% with HCT-15 colon; 15.1% with HT29 colon; 37.1% in the test with SNB-75 CNS; 29.1% with SNB-19 CNS; 16.7% in the test on U251 CNS; 8.08% (active) in the test with PC-3 prostate. Besides, the growth is 43.9% with SK-MEL-5 melanoma, 50.6% in the test on UACC-62 melanoma, 49.2% in the test with LOX IMVI melanoma and 97% in the test with SK-MEL-28 melanoma.
Regarding `NC(CS/C(Cl)=C/Cl)C(=O)O` (stereo not given), the growth is 85.5% in the test on HCT-15 colon; 86.8% in the test with HT29 colon; 103% in the test with SNB-75 CNS; 85.9% in the test with SNB-19 CNS; 84.7% in the test on U251 CNS; 64.1% in the test with PC-3 prostate. Further, the growth in the test on SK-MEL-5 melanoma is -60.9% (active); with UACC-62 melanoma, 77.4%; in the test with LOX IMVI melanoma it was -57.3% (active); in the test on SK-MEL-28 melanoma, 73%.
As for `O=C(c1ccccc1)C(Br)C(Br)c1ccccc1` (stereo not given), the growth in the test with HCT-15 colon was 86%; with HT29 colon, -52.9% (active); with SNB-75 CNS, 96.9%; in the test with SNB-19 CNS it was 102%; in the test with U251 CNS it was 68.6%; in the test on PC-3 prostate, 55.3%. Besides, the growth with SK-MEL-5 melanoma is 107%; in the test with UACC-62 melanoma it was 108%; in the test on LOX IMVI melanoma, -55.3% (active); in the test with SK-MEL-28 melanoma, 111%.
On to `Cc1nn(CCO)c(C)c1N=[N+]([O-])c1c(C)nn(CCO)c1C`, for which the growth in the test with HCT-15 colon is -4.21% (active); in the test with HT29 colon, -14% (active); in the test on SNB-75 CNS, 52.4%; in the test on SNB-19 CNS, 98.2%; in the test with U251 CNS it was 69.6%; in the test on PC-3 prostate, 76.6%. Further, the growth with SK-MEL-5 melanoma is 71.5%; with UACC-62 melanoma, 61%; with LOX IMVI melanoma, 16%; with SK-MEL-28 melanoma, 83.2%.
For the molecule `O=C(NOC(=O)c1ccccc1)c1ccccc1`, the growth in the test on HCT-15 colon was 101%; with HT29 colon, 110%; in the test with SNB-75 CNS, 108%; in the test on SNB-19 CNS it was 109%; with U251 CNS, 105%; in the test with PC-3 prostate, 90.2%. In addition, the growth was 105% in the test on SK-MEL-5 melanoma, 109% with UACC-62 melanoma, 100% in the test on LOX IMVI melanoma and 119% in the test on SK-MEL-28 melanoma.
For the molecule `C[n+]1ccccc1C[n+]1ccccc1`, the growth with HCT-15 colon is 110%; in the test on HT29 colon, 103%; with SNB-75 CNS, 101%; with SNB-19 CNS, 104%; in the test on U251 CNS, 109%; with PC-3 prostate, 91.4%. For the same molecule, the growth in the test on SK-MEL-5 melanoma is 105%; in the test with UACC-62 melanoma it was 105%; in the test with LOX IMVI melanoma it was 114%; with SK-MEL-28 melanoma, 98.3%.
Turning to `CN(Cc1ccccc1)c1ccc(SC#N)cc1`, the growth was 71.8% with HCT-15 colon; 52.3% with HT29 colon; 81.3% in the test on SNB-75 CNS; 93.3% in the test with SNB-19 CNS; 73.4% with U251 CNS; 27.4% with PC-3 prostate. The growth is 98.2% with SK-MEL-5 melanoma, 97% in the test with UACC-62 melanoma, 45% in the test with LOX IMVI melanoma and 101% in the test with SK-MEL-28 melanoma.
As for `CCN1CCCC(Nc2cc(C)nc(/N=C(/N)Nc3ccc(Cl)c(Cl)c3)n2)C1` (stereo not given), the growth in the test with HCT-15 colon is -37.2% (active); in the test on HT29 colon, -46.9% (active); in the test with SNB-75 CNS it was -76.8% (active); in the test with SNB-19 CNS it was -17.5% (active); in the test with U251 CNS it was -82.4% (active); in the test on PC-3 prostate, 7.05% (active). In addition, the growth in the test on SK-MEL-5 melanoma was -97.6% (active); with UACC-62 melanoma, -80.7% (active); in the test with LOX IMVI melanoma, -61.5% (active); in the test on SK-MEL-28 melanoma, -87.8% (active).
As to `O=C(NNc1ccccc1)OCc1ccccc1`, the growth in the test on HCT-15 colon was 73%; with HT29 colon it was 97.7%; in the test with SNB-75 CNS, 114%; in the test on SNB-19 CNS it was 97.5%; in the test on U251 CNS, 80.4%; in the test with PC-3 prostate, 54.1%. In addition, the growth in the test on SK-MEL-5 melanoma was 101%; in the test with UACC-62 melanoma, 28.1%; with LOX IMVI melanoma, 20.8%; in the test on SK-MEL-28 melanoma it was 105%.
As for `CN(C)c1ccc(/C=C/c2sc3ccc4ccccc4c3[n+]2C)cc1`, the growth in the test with HCT-15 colon was 0.902% (active); with HT29 colon, -100% (active); in the test on SNB-75 CNS, -95.6% (active); with SNB-19 CNS it was -32.5% (active); in the test with U251 CNS, -51.2% (active); in the test on PC-3 prostate, -38% (active). Further, the growth in the test with SK-MEL-5 melanoma was -100% (active); in the test with UACC-62 melanoma it was -75% (active); in the test on LOX IMVI melanoma, -35.3% (active); in the test on SK-MEL-28 melanoma, -56.6% (active).
In the case of `Oc1ccc(Nc2ccc3ccccc3c2)cc1`, the growth is 54.7% in the test with HCT-15 colon; 95.8% with HT29 colon; 63.2% in the test with SNB-75 CNS; 75.5% with SNB-19 CNS; 67.5% in the test on U251 CNS; 39.2% with PC-3 prostate. Moreover, the growth is 44.7% in the test with SK-MEL-5 melanoma, 18% in the test on UACC-62 melanoma, 40.9% in the test on LOX IMVI melanoma and 90.3% with SK-MEL-28 melanoma.
Turning to `COc1c(C)c2c(c(O)c1C/C=C(\C)CCC(=O)O)C(=O)OC2`, the growth with HCT-15 colon was 20.7%; in the test on HT29 colon it was 13.3%; with SNB-75 CNS, 48.1%; in the test with SNB-19 CNS it was 42.3%; with U251 CNS, 18.3%; in the test with PC-3 prostate it was 40.3%. Moreover, the growth was 23.6% in the test on SK-MEL-5 melanoma, 41.7% in the test on UACC-62 melanoma, 12.1% with LOX IMVI melanoma and 31.3% with SK-MEL-28 melanoma.
